17 compounds from PubChem BioAssay AID624167 (Sanford-Burnham Center for Chemical Genomics, 2012) can be followed below.

The assay is described as follows: inhibition of PEG-3 promoter-driven reporter – cell-based, HeLa, luciferase, CREF/GAPDH counter-screen panel, dose response (AID 624167). The conditions noted are these: CREF/GAPDH counter-screens; run 1, dose range 1, at 100 µM (top of the series). On the technique in general: A counterscreen serves to expose hits that act by an unwanted route or on another target.
In turn, `O=C(CCn1cnc(-c2ccccc2)c1-c1ccccc1)N/N=C/c1ccccc1O` came in with an inhibition of 67.6%.

`COc1ccc(N(C(=O)CCl)C(C(=O)NC2CCCCC2)c2cccnc2)cc1` (configuration not stated) yielded an inhibition of 82.9%.

`C=CCn1c(COc2ccccc2)nnc1SC(C)C(=O)N/N=C/c1cc(Cl)ccc1O` (configuration not stated) yielded an inhibition of 65%.

With `O=C(O)c1ccc(N/N=C/c2ccc3nccnc3c2)cc1`, the inhibition came out at 99%.

Consider `CN1CCC2(CC1)N=C(c1ccc(F)cc1)C(=S)N2C(=O)c1ccc(C(C)(C)C)cc1`, for which the inhibition turned out to be 93.1%.

Take `COc1ccc2c(c1)c(=Cc1ccc(N(C)C)cc1)c1cc(-c3ccccc3)[n+](C)n12`: the inhibition was found to be 99.5%.

In turn, `CCCn1nc(C(=O)Nc2nc(-c3ccccn3)cs2)c2ccccc2c1=O` registered an inhibition of 13.9%.

For the compound `CCCCCCCNC(=O)C1(CC2CC(c3cccc(Br)c3)=NO2)CCNCC1` (configuration not stated), the inhibition came out at 95%.

Compound `CCCC(=O)NC(c1ccc(C)cc1)c1ccc2cccnc2c1O` (configuration not stated) had an inhibition of 43.4%.

`Cc1ccc(OCC(=O)c2cc(C)n(-c3ccccc3)c2C)c([N+](=O)[O-])n1` displayed an inhibition of 73%.

As for `CC(=O)NC(c1ccc(Cl)cc1)c1ccc2cccnc2c1O` (configuration not stated), the inhibition amounted to 69.3%.

Consider `Cc1cc(NC(c2ccc(Cl)cc2)c2ccc3cccnc3c2O)no1` (configuration not stated), for which the inhibition came out at 39.3%.

The compound `Cc1cc(Br)ccc1NC(=O)CNC(=O)Cn1ncc(Cl)c(Cl)c1=O` came in with an inhibition of 98.5%.

As to `C=CCn1c(C)cc(C(=O)COc2ccc(C)nc2[N+](=O)[O-])c1C`, the inhibition came to 51.5%.

Regarding `Cc1ccccc1CNC(=O)C1CCCN(c2nnc(C)c3c(C)n(-c4ccccc4)nc23)C1` (configuration not stated), the inhibition is 97.3%.

The compound `COc1cc(C(=O)N/N=C(\c2ccccc2)c2ccccn2)cc(OC)c1OC` yielded an inhibition of 20%.

On to `O=C(N/N=C/c1sc(N2CCOCC2)nc1-c1ccccc1)c1cccc(S(=O)(=O)N2CCCC2)c1`, for which the inhibition worked out at 52%.

A word on the inhibition: it is the percentage by which the read-out fell short of the control. The low end stands for little suppression, the high end for strong suppression.
